# Results taken from PubChem BioAssay AID1259415 (National Center for Advancing Translational Sciences (NCATS), 2018).
# Where “and” joins values, the source holds several entries; their conditions need not be identical. Identical values can stand only once. The whole screen tested about 410,000 compounds, of which about 18,000 (4.4%) were called active. About 7% were inconclusive and are not listed. The sample holds actives, similar compounds and a random draw of the others, so the mix is not that of the screen. Cut-off read from the data, not from the text of the source: active = activity change below about -60%; inconclusive = no clear call, values can overlap the other calls; inactive = above about -39%. Some compounds were tested as several samples or in several runs, with calls that do not always agree.
# Assay: qHTS Assay for inhibitors of the human cytomegalovirus (HCMV)
# Settings: HFF cells, HCMV-luciferase reporter, 72 h; at 57.5 µM; stronger effect = lower value
# Procedure, shortened: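 Human foreskin fibroblasts infected with luciferase-reporter HCMV at MOI 1 PFU/cell, compounds at two doses. Luciferase measured 72 h post infection; normalized to buffer-only basal and Salinomycin (10uM) controls.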
# % is set by controls: 0 for no effect and ±100 for the full control effect.
row,SMILES,"activity change, negative = inhibition"
1,CCCN(CC(=O)Nc1ccccc1C)C(=O)c1cc(=O)[nH]c2ccccc12,42.9% (inactive)
2,CCCOc1ccc(C(=O)C(CCC(CNCC)C(=O)c2ccc(OCCC)cc2)CNCC)cc1 (centres undefined),-96.5% (active)
3,COc1ccc2c(c1)c(C(=O)N/N=C/c1cccs1)c(C)n2C,-14.7% (inactive)
4,O=C(CSc1nc2ccccc2c(=O)n1-c1ccccc1F)N1CCOCC1,-17.8% (inactive)
5,O=C(c1ccccc1)N1CC(=O)N2[C@@H](CO)[C@@H](c3ccc(Br)cc3)[C@@H]2C1,14.7% (inactive)
6,CC1CCc2sc(C(=O)N/N=C/C3CCCCC3)cc2C1 (centres undefined),13.4% (inactive)
7,COc1ccc(-c2cnc(SCCNC(=O)c3ccc4c(c3)OCO4)[nH]2)cc1,-28.5% (inactive)
8,COc1cc(C(=O)NNC(=O)c2ccc(S(=O)(=O)N3CCCCC3)cc2)cc(OC)c1OC,41.5% (inactive)
9,O=C(NC1CCC(O)CC1)c1ccc(S(=O)(=O)NCc2ccco2)cc1 (centres undefined),-14.7% (inactive)
10,Cc1ccc(NC(=O)CCNC(=O)c2ccc([N+](=O)[O-])cc2)cc1S(=O)(=O)N1CCOCC1,-102% (active)
11,c1ccc2cc3c(NCCN4CCOCC4)ccnc3cc2c1,-98.8% (active)
12,O=S(=O)(c1ccc2nc(NCc3ccccc3Cl)ccc2c1)N1CCCCC1,-22.2% (inactive)
13,CC(C)=CCc1c(O)c(CC=C(C)C)c2occ(-c3ccc(O)cc3)c(=O)c2c1O,-100% (active)
14,CC1CN(C(=S)Nc2ccc(S(N)(=O)=O)cc2)CC(C)O1 (centres undefined),70.7% (inactive)
15,COc1ccc(NC(=O)CCc2nnc3n(CC(C)C)c(=O)c4ccccc4n23)cc1OC,-15.8% (inactive)
16,CCOc1ccc(NC(=O)CCc2c(C)nn(-c3ccc(N4CCCC4)nn3)c2C)cc1,-23.2% (inactive)
17,O=C(N/N=C/c1cccc2cccnc12)[C@H]1C[C@@H]1c1ccccc1,20.4% (inactive)
18,Cc1cccc(N2CCN(C(=O)CCn3c(=O)c4cccn4c4cccnc43)CC2C)c1 (centres undefined),15% (inactive)
19,Cc1nn(CC(=O)Nc2ccc(C#N)cc2)c(C)c1[N+](=O)[O-],-33.6% (inactive)
20,O=C(CSc1nnc(-c2ccncc2)n1-c1ccccc1)Nc1ccc(Cl)c(Cl)c1,-5.77% (inactive)
21,Cc1cc(NC(=O)/C=C/C(=O)N(CC(=O)NC2CCCC2)c2ccc(F)cc2)no1,29.1% (inactive)
22,COc1cccc(NC(=O)N2CCCC2C(=O)NC2CCCCC2)c1 (centres undefined),-32.8% (inactive)
23,CCN(CCCNC(=O)CSc1cc(=O)n(C)c2cc(Cl)ccc12)c1cccc(C)c1,1.12% (inactive)

row,SMILES,"activity change, negative = inhibition"
1,COc1ccc(NC(=O)Cn2cc(C(=O)c3ccncc3)c(=O)c3cc(C)ccc32)cc1Cl,-8.82% (inactive)
2,CCOc1ccc(Nc2c(S(=O)(=O)c3ccccc3)cnc3ccccc23)cc1,-70% (active)
3,Cc1cccc(NC(=O)c2nnn(CC(=O)Nc3ccc(C(C)C)cc3)c2N)c1C,3.95% (inactive)
4,O=C(NCC(c1cccs1)N1CCOCC1)c1cc(Cl)ccc1[N+](=O)[O-] (centres undefined),-16.2% (inactive)
5,CCOC(=O)c1cc(NC(=O)c2ccc(F)cc2)c(=O)n2c1oc1ccccc12,-11.8% (inactive)
6,Cc1ccccc1Nc1scc(-c2ccc(Br)cc2)[n+]1-c1ccccc1C,-68.6% (active)
7,CCCn1c2ccccc2c2cnn(CC(=O)NCCCN3CCCCC3CC)c(=O)c21 (centres undefined),5.34% (inactive) and -76.4% (active)
8,COCC(C)n1c(SCC(=O)NC2CCCCC2C)nc2ccccc2c1=O (centres undefined),-19.2% (inactive)
9,Cc1ccc(S(=O)(=O)N(C)C)cc1NC(=O)c1ccc(-n2cncn2)c([N+](=O)[O-])c1,-7.42% (inactive)
10,Cc1ccc(-c2nn(C(C)(C)C)c3ncnc(N)c23)cc1,-69.5% (active)
11,COc1cc(C(=O)N2CCN(C(=O)COc3cccc(C)c3)CC2)cc(OC)c1OC,28.1% (inactive)
12,COC(=O)c1ccc(CSc2nnc(N)s2)o1,-25.6% (inactive)
13,Cc1[nH]n(-c2ccccc2)c(=O)c1/C=N/NC(=O)c1ccoc1C,-99.7% (active)
14,S=C(Nc1ccc(Br)cc1Cl)NC1CCN(Cc2ccccc2)CC1,-84.5% (active)
15,COc1ccc(-c2cc(NC=O)c3ncc(-c4cccc(C(=O)N(C)C)c4)n3c2)c(OC)c1,40.1% (inactive)
16,O=C(Cc1ccc(Cl)cc1)NCCN1CCN(C(=O)Cc2ccc(Cl)cc2)CC1,-18.4% (inactive)
17,Cn1c(=O)c(C(=O)O)nn(-c2ccccc2)c1=O,-0.182% (inactive)
18,CCOc1ccc(Nc2ncnc3scc(-c4ccc(OC)cc4)c23)cc1,-22.6% (inactive)
19,CCN(CC)S(=O)(=O)c1ccc2c(c1)N(CC(=O)NCc1ccccc1)C(=O)CS2,-9.16% (inactive)
20,CN1CCN(Cc2ccc(OC(F)(F)F)cc2)CC1,-3.19% (inactive)
21,CCOc1ccc(N2C(=O)CSC2=NC#N)cc1,-101% (active)
22,Cc1cc(C)cc(NS(=O)(=O)c2ccc3[nH]cc(C(=O)N4CCCCC4)c(=O)c3c2)c1,1.5% (inactive)
23,O=C(COc1ccc(Cl)cc1)Nc1ccccc1OCc1cc(=O)n2ccccc2n1,47.7% (inactive)

row,SMILES,"activity change, negative = inhibition"
1,COc1cccc(NC(=O)c2nn(C34CC5CC(CC(C5)C3)C4)cc2[N+](=O)[O-])c1,-71.1% (active)
2,Cc1ccc2oc(=O)c3cnn(CC(=O)N4CCN(c5cccc(Cl)c5)CC4)c3c2c1,-2.47% (inactive)
3,COc1ccccc1NC(=O)CSc1nnc(CNC(=O)c2ccccc2F)o1,-5.51% (inactive)
4,COc1ccc(C(=O)Nc2nc(-c3ccc(S(=O)(=O)N4CCOCC4)cc3)cs2)cc1,-98.4% (active)
5,COc1ccc(-c2nc3ccccc3c(=O)n2CCc2ccc(O)cc2)cc1,-62% (active)
6,CCn1cc(C(=O)N(C)Cc2ccccc2)c(=O)c2cc(S(=O)(=O)N3CCCCCC3)ccc21,4.41% (inactive)
7,O=C(Nc1cccc(-c2nc3ccccc3o2)c1)c1cccc(Br)c1,-11.9% (inactive)
8,O=C(CC(c1cccs1)N1Cc2ccccc2C1=O)Nc1ccc(F)cc1F (centres undefined),5.86% (inactive)
9,CC1CCN(C(=O)COC(=O)c2cc(=O)[nH]c3ccccc23)CC1,10.6% (inactive)
10,Cc1ccc(C)c(N2CCN(C(=O)CCc3c(C)nc4c(c3C)c(=O)n(C)c(=O)n4C)CC2)c1,-21.4% (inactive)
11,O=c1[nH]c2cc(Br)ccc2n2cccc12,-16.7% (inactive)
12,CCCCC[C@H](C)N1C[C@@H](COCc2ccccc2)Oc2cc(N3CC[C@@H](N(C)C)C3)ccc2S1(=O)=O,-94.8% (active)
13,Cc1sc2ncnc(N3CCC(C(=O)Nc4ccc(F)cc4Cl)CC3)c2c1C,-21.6% (inactive)
14,Cc1[nH]c(C)c(S(=O)(=O)N2CCN(c3cccc(C(F)(F)F)c3)CC2)c1C(=O)N1CCCC1,-9.51% (inactive)
15,O=C(c1cncc(Br)c1)N1CCN(c2ccc([N+](=O)[O-])cc2)CC1,25.9% (inactive)
16,COc1ccc(S(=O)(=O)N(C)C[C@H]2Oc3ccc(NS(=O)(=O)c4cccs4)cc3CC(=O)N([C@H](C)CO)C[C@H]2C)cc1,8.23% (inactive)
17,CCOC(=O)c1ccc2c(c1)N(Cc1cccc(OC)c1)C(=O)c1ccccc1S2(=O)=O,41.8% (inactive)
18,O=C(CSc1nnc(Cn2cnc3ccccc32)o1)c1ccccc1,-35.1% (inactive)
19,COc1ccc(NC(=O)CSc2nnc(-c3nnn(-c4ccc(F)cc4)c3C)o2)cc1,10.5% (inactive)
20,Cc1ccc(S(=O)(=O)NC2CCCCCC2)cc1C(N)=O,-23.9% (inactive)
21,COc1ccc(-c2nc3sc(CCNS(=O)(=O)c4ccc(F)c(C)c4)c(C)n3n2)cc1,-32.9% (inactive)
22,Cc1c(-c2cccc(NC(=O)C(C)(C)C)c2)nc2ncccn12,-37.8% (inactive)
23,COc1ccc(-c2nc3sc(CCNC(=O)C(C)(C)C)c(C)n3n2)cc1,-21.2% (inactive)

row,SMILES,"activity change, negative = inhibition"
1,Cc1cccc(NC(=O)CN(c2ccc(C(C)C)cc2)S(=O)(=O)c2c(C)nn(C)c2C)c1C,-17.9% (inactive)
2,CN(c1cccc(NC(=O)Nc2ccc(Cl)cc2)c1)S(C)(=O)=O,-81.1% (active)
3,CCc1nc2nc(C)cc(Nc3ccc(F)c(Cl)c3)n2n1,-29.5% (inactive)
4,CC(Oc1ccc(Br)cc1)C(=O)NC1CCCCCC1 (centres undefined),25.7% (inactive)
5,COc1ccc(CCC(=O)Nc2ccc(Cl)c(S(=O)(=O)N3CCOCC3)c2)cc1OC,-69% (active)
6,COc1cccc(CNc2ncc(-c3ccccc3)n2C)c1,34.7% (inactive)
7,COc1ccccc1C(=O)Nc1c(C(=O)N(C)Cc2ccccc2)sc2nc(C)c(Cl)c(C)c12,-19.6% (inactive)
8,CN(C)S(=O)(=O)c1ccc(C(=O)NCC(C)(C)N2CCOCC2)cc1,-39.4% (inactive)
9,CCOc1ccc(-c2cc(C)n3nc(C(=O)Nc4ccc(C)c(C)c4)cc3n2)cc1,-5.97% (inactive)
10,CC(=O)N1c2ccc(S(=O)(=O)N3CCCC(C(=O)Nc4cccc(F)c4)C3)cc2CC1C (centres undefined),-31.3% (inactive)
11,O=C(NCc1cccnc1)C(=O)NCC(c1cccnc1)N1CCN(c2ccccc2)CC1 (centres undefined),5.63% (inactive)
12,ClC1(Cl)CC1CSc1ncn[nH]1 (centres undefined),62.8% (inactive)
13,CCN(CC)P(=O)(/C(Cl)=C\Nc1c(C)n(C)n(-c2ccccc2)c1=O)N(CC)CC,54% (inactive)
14,N=c1ccccn1Cc1ccccc1,-18.5% (inactive)
15,COc1ccc(Cn2cc(C(=O)c3ccc(C)cc3)c(=O)c3cc(OC)c(OC)cc32)cc1,-22.1% (inactive)
16,O=C(NC(=O)N1CCSCC1)c1c(Cl)cccc1Cl,7.68% (inactive)
17,Cc1cc(C)cc(NC(c2nnc(-c3cccc(F)c3)o2)c2ccc(F)cc2Cl)c1 (centres undefined),-0.542% (inactive)
18,Cc1cccc(NC(=O)CSc2nc3c(oc4ccccc43)c(=O)n2-c2ccc(F)cc2)c1,-12% (inactive)
19,CCn1cc(C(=O)NCc2ccc(C)cc2)c(=O)c2cc(S(=O)(=O)N3CCc4ccccc4C3)ccc21,7.01% (inactive)
20,CCN(CC)S(=O)(=O)c1ccc2c(c1)c(=O)c(C(=O)N1CCN(c3cccc(Cl)c3)CC1)cn2C,11.7% (inactive)
